Data as given in PubChem BioAssay (NCI).
The panel holds about 83,000 compounds, 20% with a hit somewhere; the sample as a whole holds those more often.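 Step 1: grow cells in 96-well plates. Step 2: add test compound at a single concentration. Step 3: incubate 48 h. Step 4: record percent growth.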 A number with no mark means an inactive call. Calls of active or inactive are those of the source. The calls were made as follows: active = growth percent below 10; inactive = the rest.

System: MDA-MB-468 breast
Experiment: NCI-60 one-dose screen, 48 h (100 = growth as untreated, 0 = no growth, -100 = all killed)
Settings: 10 µM unless noted

| SMILES | growth |
| --- | --- |
| CN1CCN(c2ccc(-c3ccc4ncc(C#N)c(Nc5ccc(F)c(Cl)c5)c4c3)cc2)CC1 | 1.52% (active) |
| O=S(=O)(Nc1ccc2c(c1)OC(F)(F)O2)c1ccc(-c2cnc(C3CC3)o2)cc1 | 15.3% |
| C/C(=C(/c1ccc(Cl)cc1)c1ccc(OCCCN(C)C)cc1)c1ccc(Cl)cc1 | 89.4% |
| CC(C)C[C@H](C(=O)N[C@H](C(N)=O)C(C)C)N1CC=CCN(OCc2ccccc2)S1(=O)=O | 105% [2.5 µM] |
| C=C1C(=O)O[C@H]2[C@H]1CC/C(COC(=O)NCCc1cccc(OC)c1)=C\CC[C@@]1(C)O[C@@H]21 | 18.9% |
| S=C(Nc1ccc(Cl)cc1)c1ccccn1 | 98.9% |
| COc1cc(-c2nc3ccc(C)cc3[nH]2)ccc1OCC(=O)N=Nc1c(O)[nH]c2ccccc12 | -85.9% (active) |
| C/C(=C\CCc1ccsc1)CC/C=C(\C)CCCN1CCC(CO)CC1 | -27.3% (active) |
| NC(N)=N/N=C\c1cccc(OCc2ccccc2)c1 | 19.1% |
| CCCCCCCCCCC(=O)CCCCCCCCCC | 107% |
| CC(C)(C)[Si](C)(C)OC1[C@@H](O[Si](C)(C)C(C)(C)C)[C@@H](CNC(=O)NC(=O)C(F)(F)F)O[C@H]1n1cnc2c(NC(=O)Nc3ccccc3)ncnc21 (stereo not given in full) | 102% |
| COC(=O)c1cc(=O)nc(N/N=C/c2ccc(C)cc2)s1 | 110% |
| C/C(=C\c1cnc(C)s1)[C@@H]1C[C@@H]2O[C@@H]2CCC[C@H](C)[C@H](O)[C@@H](C)C(=O)C(C)(C)[C@@H](O)CC(=O)O1 | 43.4% |
| O=C1NN(C(=O)c2ccc(O)cc2)C(c2ccccc2)=N/C1=C\c1cn(-c2ccccc2)nc1-c1ccccc1 | 110% |
| COc1cc(/C=C/C(=O)c2cc(-c3ccc(C(F)(F)F)cc3)ccc2O)cc(OC)c1OC | 57.9% |
| c1ccc(Nc2ccccn2)cc1 | 111% |
| O=C(CNc1ccc2c(c1)C(=O)c1ccccc1C2=O)Nc1ccc2c(c1)C(=O)c1ccccc1C2=O | -87.4% (active) |
| Oc1cccc2ccc(N/N=C/c3cc(CN4CCOCC4)c(O)c4ncccc34)nc12 | -24.6% (active) |
| COc1ccc(OC)c(-c2ccc(-c3ccccc3N)c3[nH]c4ccccc4c23)c1 | 72.1% |
| Cc1[nH]c(C(=O)Nc2ccc(S(=O)(=O)N3CCCCC3)cc2OCCOCCOCCOCCOCCOCCOCCOCCOCCOc2cc(S(=O)(=O)N3CCCCC3)ccc2NC(=O)c2[nH]c(C)c3c2CCCCC3=O)c2c1C(=O)CCCC2 | -11.1% (active) |
| CC12CC(C#N)CCC1O2 (stereo not given) | 111% |
| CCOC(=O)NC(/C=C/c1ccccc1)NC(=O)OCC | 99.7% |
| C=CC(=O)Nc1cc(Nc2nccc(-c3cn(C)c4ccccc34)n2)c(OC)cc1N(C)CCN(C)C | -74.1% (active) |
| CCN(CC)CCC(=O)c1cccc2ccccc12 | 84.5% |
| COc1ccc(-c2cc(-c3ccc(OC)c(OC)c3)nc(SCCCCCC(=O)NO)n2)cc1 | 54.8% |
